Test results published in PubChem BioAssay (NCI).
Where “and” joins values, the source holds several entries; their conditions need not be identical. Equal values may be shown once. This is part of a sample that, as a whole, favours compounds with a hit. Of some 79,000 tested, about 15% had one in any assay. Unmarked numbers belong to inactive results. Calls of active or inactive are those of the source. No stated cut-off is given here; in the data, active means growth inhibition above about 70%; inactive means the rest.

Test: NCI Yeast Anticancer Drug Screen. Data for the mlh1 rad18 strain (AID 175)
Conditions: S. cerevisiae mlh1 rad18 strain growth inhibition, active compounds read high; at 50.0 µM unless noted
Procedure, shortened: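 Read-out is yeast growth inhibition, calculated against vehicle-only controls. The compound was applied to a strain engineered with DNA damage repair alterations.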

Structure (SMILES) | growth inhibition
O=C(C1=CCCCC1)c1ccc(-c2ccccc2)cc1 | 4.65%
c1ccc2c(c1)C(=NCCCN1CCCCCCC1)c1cccn1-2 | 25.4%
Cn1cnc([N+](=O)[O-])c1Sc1nc2cc(Cl)c(F)cc2[nH]1 | -29.4%
COCCCC(=O)CNC(C)C | -14.4%
O=C(CCS(=O)(=O)CCC(=O)c1ccc2ccccc2c1)c1ccc2ccccc2c1 | -52.5%
NC(=O)Nc1ccccc1-c1ccccc1 | 7.45%
Nc1nc(N)c2nc(SC34CC5CC(CC(C5)C3)C4)c(N)nc2n1 | 1.4%
CC(C)(O)CCNc1ncnc2c1ncn2C1OC(CO)C(O)C1O (stereo not given) | 13.8%
OC(CN1CCCC1)c1ccccc1 (stereo not given) | -30.6%
O=C1c2ccccc2C(=O)N1CN1C(=O)c2ccccc2S1(=O)=O | 34.9%
COc1ccccc1N=C(N)N/N=C/c1c[nH]c2ccccc12 | 15.2%
CC(=O)Nc1nc(SCc2ccccc2)c2[nH]cnc2n1 | 7.3%
CC1=CCCC2C(C=O)(C1)CC(C)C2(CO)CC/C(=C/CO)CO (stereo not given) | -5.7%
CCCCC(C)(C)SCCC(=O)O | -5.35%
CCCCCC[N+](C)(C)C | 16.2%
CC(=NCCCCN=C(C)c1cc(O)cc(Br)c1O)c1cc(O)cc(Br)c1O.[Co] | 24.4%
CN(Cc1cnc2nc(N)nc(N)c2n1)c1ccc(C(=O)NC(CCC(=O)OCc2c(Cl)cccc2Cl)C(=O)OCc2c(Cl)cccc2Cl)cc1 (stereo not given) | 24.5%
Cc1ccc(S(=O)(=O)OCC2C3C=CC(C4C=CC43)C2COS(=O)(=O)c2ccc(C)cc2)cc1 (stereo not given) | -0.4%
Nc1ncnc2c1ncn2CC(O)CN(CCO)CCO (stereo not given) | 18.6%
CCCCCCCCCCCCCCCCCC(=O)N1CCN(C(=O)CCCCCCCCCCCCCCCCC)C1 | 1.05%

Structure (SMILES) | growth inhibition
CCOC(=O)c1c[nH]n(-c2ccccc2)c1=O | 12.6%
CN(C)CCNC(=O)Nc1cccc2ccccc12 | 2.25%
O=C1CCC(=O)N1C(c1ccccc1)c1ccccc1 | -6.2%
COC(=O)c1ccccc1-c1ccccc1C(=O)O | -1.7%
Cc1ccc(/C=C2\CCCC\C2=N\O)cc1 | 2.15%
COc1ccc(OC)c2[nH]c(Sc3c([N+](=O)[O-])ncn3C)nc12 | -7.7%
O=C(Nc1ccc([N+](=O)[O-])cc1C(=O)O)c1ccc([N+](=O)[O-])cc1 | 2%
CCCCOC(=O)NC(=O)c1cc2cc(Cl)ccc2oc1=O | 18.8%
O=C(O)c1cc(Cl)c2ccccc2c1O | 33.1%
CCOC(=O)c1[nH]c(=O)[nH]c(=O)c1[N+](=O)[O-] | -2.3%
O=C(O)Cc1ccc(O)cc1 | 1.75%
CC(C(=O)O)N1C(=O)CNC1=O (stereo not given) | -12.8%
Nc1cc(N)c(N)cc1N | 15% and 8.75%
CCCCOP(=O)(Nc1ccc([N+](=O)[O-])cc1)OCCCC | 87.5% (active)
O=C1C(N2CCCCC2)=C(c2ccccc2)c2ccccc21 | -10.2%
Cc1ccc2c(c1)P(=O)(O)c1cc(C)ccc1S2 | 19.7%
O=C(O)C1C2CCCC21 (stereo not given) | 0.8%
Cc1ccc2nc(=O)c3cccnc3n2c1 | 12.8%
O=C(NCc1ccccc1)C(=O)NCc1ccccc1 | 5%
Cc1cc(OCC(=O)O)cc(C)c1C | -1.45%
